In PubChem BioAssay AID1159580 (chemical genetic matrix, 2015):
Out of some 5,500 compounds screened, about 2,000 (36%) were called active. Another 18% or so got no clear call; they are omitted. The list shows a part of the results. Unmarked numbers belong to inactive results. No stated cut-off is given here; in the data, active means normalized growth mostly below about 0.91 (no sharp cut-off); inconclusive means no clear call, values can overlap the other calls; inactive means mostly above about 0.92.

Assay: chemical genetic growth profiling, strain panel (AID 1159580);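 further: tested at 20 µM; growth read once vehicle control cultures reached saturation at 30 °C; 1 = growth at the plate median or of vehicle wells; lower values mean less growth of the strain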
Settings: growth OD
[1] = S. cerevisiae deletion strains, locus YAL013W, strain DEP1, hits give low values
[2] = S. cerevisiae deletion strains, locus YBR229C, strain ROT2, hits give low values
[3] = S. cerevisiae deletion strains, locus YDL101C, strain DUN1, hits give low values
[4] = S. cerevisiae deletion strains, locus YDL134C, strain PPH21, hits give low values
[5] = S. cerevisiae deletion strains, locus YDR150W, strain NUM1, hits give low values
[6] = S. cerevisiae deletion strains, locus YEL061C, strain CIN8, hits give low values
[7] = S. cerevisiae deletion strains, locus YGR078C, strain PAC10, hits give low values
[8] = S. cerevisiae deletion strains, locus YHR030C, strain SLT2, hits give low values
[9] = S. cerevisiae deletion strains, locus YHR087W, strain rtc3, hits give low values
[10] = S. cerevisiae deletion strains, locus YJR043C, strain POL32, hits give low values
[11] = S. cerevisiae deletion strains, locus YJR075W, strain HOC1, hits give low values
[12] = S. cerevisiae deletion strains, locus YKL190W, strain CNB1, hits give low values
[13] = S. cerevisiae deletion strains, locus YLR039C, strain RIC1, hits give low values
[14] = S. cerevisiae deletion strains, locus YLR058C, strain SHM2 (second series), hits give low values
[15] = S. cerevisiae deletion strains, locus YLR085C, strain ARP6, hits give low values
[16] = S. cerevisiae deletion strains, locus YLR262C, strain YPT6, hits give low values
[17] = S. cerevisiae deletion strains, locus YML094W, strain GIM5, hits give low values
[18] = S. cerevisiae deletion strains, locus YMR219W, strain ESC1, hits give low values
[19] = S. cerevisiae deletion strains, locus YMR263W, strain SAP30, hits give low values
[20] = S. cerevisiae deletion strains, locus YMR307W, strain GAS1, hits give low values
[21] = S. cerevisiae deletion strains, locus YNL153C, strain GIM3, hits give low values
[22] = S. cerevisiae deletion strains, locus YNL298W, strain CLA4 (second series), hits give low values
[23] = S. cerevisiae deletion strains, locus YNL322C, strain KRE1, hits give low values
[24] = S. cerevisiae deletion strains, locus YNR030W, strain Alg12, hits give low values
[25] = S. cerevisiae deletion strains, locus YPL055C, strain LGE1, hits give low values
[26] = S. cerevisiae deletion strains, locus YPL241C, strain CIN2, hits give low values
[27] = S. cerevisiae deletion strains, locus YPR135W, strain CTF4, hits give low values
[28] = S. cerevisiae deletion strains, locus YNL128W, strain TEP1, hits give low values

Structure (SMILES): N/C(=N/O)c1csc(-c2ccc(F)cc2F)n1
- normalized growth [1]: 0.96
- normalized growth [2]: 0.978
- normalized growth [3]: 1.02
- normalized growth [4]: 0.995
- normalized growth [5]: 0.968
- normalized growth [6]: 1.01
- normalized growth [7]: 0.989
- normalized growth (S. cerevisiae deletion strains, locus YGR229C, strain SMI1, hits give low values): 0.995
- normalized growth [8]: 0.921
- normalized growth [9]: 0.98
- normalized growth [10]: 1
- normalized growth [11]: 1.02
- normalized growth [12]: 0.996
- normalized growth [13]: 0.933
- normalized growth [14]: 1.01
- normalized growth [15]: 1.14
- normalized growth [16]: 0.969
- normalized growth [17]: 0.933
- normalized growth [18]: 0.995
- normalized growth [19]: 0.997
- normalized growth [20]: 1.25
- normalized growth [21]: 0.986
- normalized growth [22]: 1.01
- normalized growth [23]: 1
- normalized growth [24]: 0.983
- normalized growth [25]: 0.943
- normalized growth [26]: 1
- normalized growth [27]: 0.844
- normalized growth (S. cerevisiae strains, strain wild type, hits give low values): 0.991

Structure (SMILES): Cc1ccc(/C(N)=N\O)cc1F
- normalized growth [1]: 0.998
- normalized growth [2]: 1
- normalized growth [3]: 1.01
- normalized growth [4]: 0.988
- normalized growth [5]: 0.995
- normalized growth [6]: 1.01
- normalized growth [7]: 1.01
- normalized growth [8]: 1.03
- normalized growth [9]: 1
- normalized growth (S. cerevisiae deletion strains, locus YJL187C, strain SWE1, hits give low values): 1.02
- normalized growth [10]: 1.01
- normalized growth [11]: 1.03
- normalized growth [12]: 0.988
- normalized growth [13]: 1.04
- normalized growth [14]: 1.02
- normalized growth [15]: 1.32 [resistant] (active)
- normalized growth [16]: 0.997
- normalized growth [17]: 1
- normalized growth [18]: 1
- normalized growth [19]: 1
- normalized growth [20]: 1.24
- normalized growth [28]: 0.975
- normalized growth [21]: 1.02
- normalized growth [22]: 1.02
- normalized growth [23]: 1
- normalized growth [24]: 0.989
- normalized growth (S. cerevisiae deletion strains, locus YOL006C, strain TOP1, hits give low values): 1.03
- normalized growth [25]: 1.03
- normalized growth [26]: 1.1
- normalized growth [27]: 1.07

Structure (SMILES): Nc1ccn([C@@H]2O[C@H](CO)[C@@H](O)C2O)c(=O)n1 (stereo partly specified)
- normalized growth [1]: 0.982
- normalized growth (S. cerevisiae deletion strains, locus YAL040C, strain CLN3, hits give low values): 1.03
- normalized growth (S. cerevisiae deletion strains, locus YDR363W, strain ESC2, hits give low values): 0.981
- normalized growth (S. cerevisiae deletion strains, locus YER002W, strain NOP16, hits give low values): 1
- normalized growth [28]: 0.967
- normalized growth (S. cerevisiae deletion strains, locus YNL175C, strain NOP13, hits give low values): 0.987
- normalized growth (S. cerevisiae deletion strains, locus YNL197C, strain WHI3, hits give low values): 0.976
- normalized growth (S. cerevisiae deletion strains, locus YNL224C, strain SQS1, hits give low values): 0.983
- normalized growth [23]: 1
- normalized growth (S. cerevisiae deletion strains, locus YOR083W, strain WHI5 (second series), hits give low values): 1.05
- normalized growth [25]: 0.99
- normalized growth [26]: 0.996
